Experimental data published in PubChem BioAssay (Tox21).
Results filed as inconclusive are left out. Activity calls are given as the source filed them. Unless noted, the call rests on the fitted dose curve; in most records, active means well fitted curve in the direction sought with a large enough effect in the repeat runs; inconclusive means weak or mixed curves; inactive means no such curve, though single readings can be large; an effect the other way counts as inactive or inconclusive.

Experiments:
[1] = qHTS assay to identify small molecule agonists of H2AX (AID 1224845; active means well fitted activation curve with a large enough effect in the signal ratio in the repeat runs, not every such curve was filed as active; the % refers to the signal ratio)
Summary of the method: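 Phospho-H2AX Ser139 measured by HTRF (ex 320 nm; em 665 and 620 nm) after 24 hr antibody incubation. Compounds, 15 concentrations, 0.76% DMSO, were applied to CHO-K1 cells for 3hr at 37C before lysis.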

[2] = qHTS assay to identify small molecule agonists of the hypoxia (HIF-1) signaling pathway (AID 1224846; active means well fitted activation curve with a large enough effect in the signal ratio in the repeat runs, not every such curve was filed as active; the % refers to the signal ratio)
Summary of the method: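 Compounds from the Tox21 10K library, dissolved in DMSO, are tested for induction of a hypoxia response element–controlled beta-lactamase reporter in ME-180 cells. Exposure lasts 17 hrs at 37C after a 5 hr settling period, followed by CCF4-AM FRET substrate.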

[3] = qHTS assay to identify small molecule agonists of H2AX - cell viability counter screen (AID 1224847; calls by dose curve;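 further: wild-type CHO-K1 cells; top concentration of the series differs between compounds; nearly all actives have a fitted effect of over 30% in size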)
Summary of the method: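 Cells plated first: CHO-K1, 1000 per well in 10% FBS medium, incubated overnight at 37C. Then 15-point compound titration added (final DMSO 0.76%) for 3 hr. Finally CellTiter-Glo added and luminescence read.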

[4] = qHTS RealTime-Glo MT Cell Viability Assay in HepG2 cells - 24 hour (AID 1224867); further: nearly all actives have a fitted effect of over 50% in size
Summary of the method: (§1)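 HepG2 cells were seeded at 600 cells/well together with NanoLuc luciferase and a cell-permeant prosubstrate, preincubated 5 h at 37 C/5% CO2, then pin-dosed with compounds in DMSO. Nonlytic luminescence from viable cells was read at each time point.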

[5] = qHTS RealTime-Glo MT Cell Viability Assay in HEK293 cells - 32 hour (AID 1224868); further: nearly all actives have a fitted effect of over 50% in size; further: potency means the concentration at half of the fitted maximal effect
Summary of the method: (§2)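 HEK293 cells were seeded at 600 cells/well together with NanoLuc luciferase and cell-permeant prosubstrate, preincubated 5 h at 37 C/5% CO2, then given compound in DMSO by pintool. Luminescence from viable-cell prosubstrate reduction was read repeatedly over 40 h.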

[6] = A CellTox Green Cytotoxicity Assay to monitor cytotoxicity in HEK293 cells - 0 hour (AID 1224869); further: nearly all actives have a fitted effect of over 50% in size
Summary of the method: (§3)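 Cells (HEK293, 600/well) and dye reagent are dispensed together. After 5 h at 37 C, 23 nL compound is pinned in. Plates stay at 37 C for 40 h with fluorescence read at 0h, 8h, 16h, 24h, 32h and 40h.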

[7] = qHTS RealTime-Glo MT Cell Viability Assay in HepG2 cells - 40 hour (AID 1224870); further: nearly all actives have a fitted effect of over 50% in size
Summary of the method: (§4)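 Real-time viability: cells seeded at 600 per well together with NanoLuc and cell-permeant prosubstrate, compounds added after 5 h incubation. Luminescence tracked at 0, 8, 16, 24, 32 and 40 h of exposure.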

[8] = A CellTox Green Cytotoxicity Assay to monitor cytotoxicity in HEK293 cells - 40 hour (AID 1224871); further: nearly all actives have a fitted effect of over 45% in size; further: potency means the concentration at half of the fitted maximal effect
Summary of the method: as §3

[9] = qHTS RealTime-Glo MT Cell Viability Assay in HEK293 cells - 16 hour (AID 1224872); further: nearly all actives have a fitted effect of over 50% in size; further: potency means the concentration at half of the fitted maximal effect
Summary of the method: as §2

[10] = qHTS RealTime-Glo MT Cell Viability Assay in HepG2 cells - 8 hour (AID 1224873); further: nearly all actives have a fitted effect of over 55% in size
Summary of the method: as §4

[11] = qHTS RealTime-Glo MT Cell Viability Assay in HEK293 cells - 40 hour (AID 1224874); conditions: RealTime-Glo luminescence; max response: hits give low values; further: nearly all actives have a fitted effect of over 50% in size; further: potency means the concentration at half of the fitted maximal effect
Summary of the method: (§5)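 Real-time viability in HEK293: signal arises when living cells convert a prosubstrate for NanoLuc in the medium, so luminescence tracks viable cell number. Compound (23 nL, DMSO) added 5 h post-seeding; kinetic reads at 0–40 h, 37 C.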

[12] = A CellTox Green Cytotoxicity Assay to monitor cytotoxicity in HEK293 cells - 24 hour (AID 1224875); further: nearly all actives have a fitted effect of over 45% in size; further: potency means the concentration at half of the fitted maximal effect
Summary of the method: as §3

[13] = A CellTox Green Cytotoxicity Assay to monitor cytotoxicity in HepG2 cells - 16 hour (AID 1224876); further: nearly all actives have a fitted effect of over 45% in size; further: potency means the concentration at half of the fitted maximal effect
Summary of the method: (§6)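 Cells and non-lytic dye reagent are dispensed together (600 HepG2 cells/well) and incubated 5 h before DMSO compound transfer. Kinetic fluorescence is then recorded in the same wells during 40 h at 37 C.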

[14] = qHTS RealTime-Glo MT Cell Viability Assay in HepG2 cells - 32 hour (AID 1224877); further: nearly all actives have a fitted effect of over 55% in size
Summary of the method: as §1

[15] = A CellTox Green Cytotoxicity Assay to monitor cytotoxicity in HepG2 cells - 24 hour (AID 1224878); further: nearly all actives have a fitted effect of over 45% in size; further: potency means the concentration at half of the fitted maximal effect
Summary of the method: as §6

[16] = A CellTox Green Cytotoxicity Assay to monitor cytotoxicity in HepG2 cells - 40 hour (AID 1224879); further: nearly all actives have a fitted effect of over 40% in size; further: potency means the concentration at half of the fitted maximal effect
Summary of the method: as §6

[17] = qHTS RealTime-Glo MT Cell Viability Assay in HEK293 cells - 0 hour (AID 1224880)
Summary of the method: as §5

[18] = A CellTox Green Cytotoxicity Assay to monitor cytotoxicity in HEK293 cells - 32 hour (AID 1224881); further: nearly all actives have a fitted effect of over 40% in size; further: potency means the concentration at half of the fitted maximal effect
Summary of the method: as §3

[19] = qHTS assay to identify small molecule agonists of the estrogen related receptor (ERR) signaling pathway from Tox21 library (AID 1224849; calls by dose curve; further: nearly all actives have a fitted effect of over 15% in size); conditions: ERR reporter cell line, ONE-Glo luciferase, 18 h; at 92.4 µM (top of the series) unless noted
Summary of the method: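 Cells carrying the ERR reporter were plated and allowed to settle for 6 h, exposed to library compounds for 18 h at 37 C, then lysed with ONE-Glo and luminescence measured.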

[20] = qHTS assay to identify small molecule antagonists of the estrogen related receptor (ERR) signaling pathway from Tox21 library (AID 1224848); further: nearly all actives have a fitted effect of over 50% in size; further: potency means the concentration at half of the fitted maximal effect
Summary of the method: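 ERR cell line, 2,000 cells/well. 6 h settle, then compound (DMSO) added; 18 h at 37 C; ONE-Glo luminescence after 30 min RT.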
On the % scale 0 is the no-effect control and ±100 the full control effect.

Nc1ccc(S(=O)(=O)NCc2ccccc2)cc1
inactive: Potency [1] | outcome [2] | Potency [3] | Potency [4] | Potency [5] | Potency [6] | Potency [7] | Potency [8] | Potency [9] | Potency [10] | max response [11] -2.82% | Potency [12] | Potency [13] | Potency [14] | Potency [15] | Potency [16] | Potency [17] | Potency [18]

COc1ccc(/C=C/C(=O)c2ccc(OC)cc2OC)cc1
inactive: Potency [1] | outcome [2] | Potency [3] | activity change, positive = activation [19] -32.9% [at 42.5 µM] | Potency [4] | Potency [5] | Potency [6] | Potency [7] | Potency [10] | Potency [12] | Potency [13] | Potency [17] | Potency [18]

CC(C)Cc1ccc(CC(=O)O)cc1
inactive: Potency [1] | outcome [2] | Potency [3] | Potency [20] | activity change, positive = activation [19] -10.3% [at 42.5 µM] | Potency [4] | Potency [5] | Potency [7] | Potency [9] | Potency [10] | max response [11] 4.43% | Potency [14] | Potency [17]
active: Potency [8] 15.1 µM | Potency [12] 10.7 µM | Potency [13] 19 µM | Potency [15] 19 µM | Potency [16] 21.3 µM | Potency [18] 10.7 µM

O=C(Nc1ccc(C(=O)O)c(O)c1)c1ccccc1
inactive: Potency [1] | outcome [2] | Potency [3] | Potency [4] | Potency [5] | Potency [6] | Potency [7] | Potency [8] | Potency [9] | Potency [10] | max response [11] 8.29% | Potency [12] | Potency [13] | Potency [14] | Potency [15] | Potency [16] | Potency [17] | Potency [18]

CCCCCCCC(=O)OCCCCCC
inactive: Potency [1] | outcome [2] | Potency [3] | Potency [20] | activity change, positive = activation [19] -7.04% | Potency [4] | Potency [7] | Potency [8] | Potency [10] | Potency [12] | Potency [13] | Potency [14] | Potency [15] | Potency [16] | Potency [17] | Potency [18]
active: Potency [5] 3.47 µM | Potency [11] 3.47 µM

O=C(O)CN1C(=O)c2cccc3cccc(c23)C1=O
inactive: Potency [1] | outcome [2] | Potency [3] | Potency [20] | activity change, positive = activation [19] 3.18% [at 42.5 µM] | Potency [4] | Potency [5] | Potency [7] | Potency [10] | max response [11] 9% | Potency [12] | Potency [13] | Potency [14] | Potency [15] | Potency [16] | Potency [17] | Potency [18]

CCN(CC)CCOc1ccccc1C(=O)CCc1ccccc1
inactive: Potency [1] | outcome [2] | Potency [3] | activity change, positive = activation [19] -25.9% [at 42.5 µM] | Potency [4] | Potency [6] | Potency [7] | Potency [8] | Potency [10] | Potency [13] | Potency [14] | Potency [15] | Potency [16] | Potency [17] | Potency [18]
active: Potency [5] 12 µM | Potency [9] 10.7 µM | Potency [11] 10.7 µM

OCC(CO)n1cnc(-c2ccc(F)cc2)c1-c1ccnc(Oc2ccccc2)n1
active: Potency [20] 27.3 µM
inactive: Potency [1] | outcome [2] | Potency [3] | activity change, positive = activation [19] -29% | Potency [4] | Potency [5] | Potency [7] | Potency [8] | Potency [10] | Potency [12] | Potency [13] | Potency [14] | Potency [15] | Potency [16] | Potency [17] | Potency [18]

CC(=O)Oc1cccc(O)c1
inactive: Potency [1] | outcome [2] | Potency [3] | Potency [20] | activity change, positive = activation [19] 5.58% [at 42.5 µM] | Potency [4] | Potency [5] | Potency [7] | Potency [9] | Potency [10] | max response [11] -0.489% | Potency [12] | Potency [13] | Potency [14] | Potency [15] | Potency [16] | Potency [17] | Potency [18]

CCCCCc1ccco1
inactive: Potency [1] | outcome [2] | Potency [3] | Potency [4] | Potency [5] | Potency [6] | Potency [7] | Potency [8] | Potency [9] | Potency [10] | max response [11] 4.73% | Potency [12] | Potency [13] | Potency [14] | Potency [15] | Potency [16] | Potency [17] | Potency [18]

CC1CCc2nccnc21 (stereo not given)
inactive: Potency [1] | outcome [2] | Potency [3] | Potency [20] | activity change, positive = activation [19] 3.13% | Potency [4] | Potency [5] | Potency [7] | Potency [8] | Potency [9] | Potency [10] | max response [11] -2.75% | Potency [12] | Potency [17] | Potency [18]

CCCCCCCCCCCSCC(=O)O
inactive: Potency [1] | outcome [2] | Potency [3] | activity change, positive = activation [19] -19.7% | Potency [4] | Potency [5] | Potency [6] | Potency [7] | Potency [8] | Potency [10] | max response [11] 2.44% | Potency [12] | Potency [13] | Potency [14] | Potency [16] | Potency [17] | Potency [18]

COc1ccc(C)cc1
inactive: Potency [1] | outcome [2] | Potency [3] | Potency [4] | Potency [5] | Potency [6] | Potency [7] | Potency [8] | Potency [9] | Potency [10] | max response [11] 9.25% | Potency [12] | Potency [13] | Potency [14] | Potency [15] | Potency [16] | Potency [17] | Potency [18]

COc1ccc(-c2cc(C(F)F)nn2-c2ccc(S(N)(=O)=O)cc2)cc1F
inactive: Potency [1] | outcome [2] | Potency [3] | activity change, positive = activation [19] -17.4% [at 42.5 µM] | Potency [4] | Potency [6] | Potency [7] | Potency [8] | Potency [10] | Potency [12] | Potency [13] | Potency [14] | Potency [15] | Potency [16] | Potency [17] | Potency [18]
